In publication PMC4552634, “A New Set of Chemical Starting Points with Plasmodium falciparum Transmission-Blocking Potential for Antimalarial Drug Discovery” (PLoS ONE, 2015):
In all, about 13,000 compounds went through this assay and about 3,200 (25%) showed an effect of 50% or more. The list shows a part of the results.

Test system: P. falciparum stage V gametocytes
Set-up: BacTiter-Glo ATP luminescence viability of purified stage V gametocytes in 384-well plates, per cent inhibition versus DMSO
Conditions: 48 h, 5 µM; inhibitor

Question: For CCCC(C)NC(=O)[C@H](CC1CCCCC1)NC(=O)c1ccc(O)c(-c2ccc(OC)cc2)c1 (some centres unmarked) [TCMDC-140801], which “% Inhibition” value is on record?
Answer: 27.46%

Question: Which “% Inhibition” value does the source give for C=C[C@H]1CN(CCCCCCC)CC[C@H]1CCN(C)c1ccnc2ccc(OC)cc12.O=C(O)C(=O)O [TCMDC-139276] here?
Answer: 8.689%

Question: With CCOC(=O)N1CCN(CCCNc2c3ccc(Cl)cc3nc3ccc(OC)cc23)CC1 [TCMDC-137480] as the molecule, how does the “% Inhibition” value read?
Answer: 40.55%

Question: Which “% Inhibition” value does the source give for Cc1c[nH]c2cc(/C=C/C(=O)NC3CCC(CCN4CCc5ccc(C#N)cc5CC4)CC3)ccc12 (centres unmarked) [TCMDC-139663] here?
Answer: 21.27%

Question: COc1cc(Nc2ccnc3ccc(C(F)(F)F)cc23)cc(OC)c1OC [TCMDC-138471] was tested. Which “% Inhibition” value did it give?
Answer: 8.096%

Question: Which “% Inhibition” value does the source give for CC[C@H]1CN2CC[C@@H]1C[C@H]2[C@H](O)c1cc(N2CCC(c3ccccc3)CC2)nc2ccc(OC)cc12 [TCMDC-141435] here?
Answer: 91.21%

Question: How did the “% Inhibition” value turn out when COc1cccc(-c2ccc(C(=O)NC3CCN(Cc4ccc(C(C)(C)C)cc4)CC3)s2)c1 [TCMDC-134353] was run?
Answer: -20.06%

Question: Which “% Inhibition” value does the source give for CC(C)C[C@H](NC(=O)c1cccc(F)c1)C(=O)N[C@H](/C=N/NC(=O)c1ccccc1)CCc1ccccc1 [TCMDC-135679] here?
Answer: 8.745%

Question: How did the “% Inhibition” value turn out when N#Cc1ccc2nc(-c3cc(-c4cccc(F)c4)cnc3N)[nH]c2c1 [TCMDC-133133] was run?
Answer: -54.5%

Question: CCn1c(-c2nonc2N)nc2c(-c3cc4ccccc4s3)ncc(C(=O)N3CCC(N)C3)c21 (stereo not drawn) [TCMDC-135281] was tested. Which “% Inhibition” value did it give?
Answer: 101.1%

Question: For O=C(NCCCN1CCN(c2cccc(Cl)c2)CC1)c1ccc(-c2nc3cc(Cl)c(Cl)cc3[nH]2)cc1 [TCMDC-140077], which “% Inhibition” value is on record?
Answer: 1.638%

Question: Which “% Inhibition” value does the source give for CCc1cc(-c2onc(C)c2-c2cc3ccccc3o2)c(O)cc1OC [TCMDC-125148] here?
Answer: 5.13%

Question: With COc1ccccc1CCN1CCC(CN(C)Cc2ccc(O)c(Cl)c2)CC1 [TCMDC-124611] as the molecule, how does the “% Inhibition” value read?
Answer: 14.29%

Question: How did the “% Inhibition” value turn out when CCCC(CNCc1cccc(I)c1)CNc1cc(=O)c2ccccc2[nH]1 (stereo not drawn) [TCMDC-139433] was run?
Answer: 23.15%

Question: With CN1CCC(Oc2ccc(Nc3nccc(NCC(O)c4ccccc4)n3)cc2Cl)CC1 (centres unmarked) [TCMDC-136471] as the molecule, how does the “% Inhibition” value read?
Answer: 60.18%

Question: Cc1cc(NC(=O)N=C(N)N)ccc1Cl [TCMDC-137470] was tested. Which “% Inhibition” value did it give?
Answer: 23.53%

Question: Which “% Inhibition” value does the source give for O=C(NCC1CCC(CNCCCc2ccccc2)CC1)Nc1ccc(Cl)c(Cl)c1 (stereo not drawn) [TCMDC-140705] here?
Answer: -6.849%

Question: O=C(NCCN1CCN(S(=O)(=O)c2ccc(OC3CCNCC3)c(Br)c2)CC1)c1ccc(Cl)c(Cl)c1 [TCMDC-141153] was tested. Which “% Inhibition” value did it give?
Answer: 84.33%

Question: Which “% Inhibition” value does the source give for Cc1nc(-c2nc(N3CCC(O)CC3)ncc2-c2ccsc2)sc1C [TCMDC-133149] here?
Answer: 35.11%

Question: For Cc1cc(N(C)C2CCN(C)C2)nc(Nc2ccc(Cl)cc2)n1 (stereo not drawn) [TCMDC-137010], which “% Inhibition” value is on record?
Answer: 65.31%

Question: How did the “% Inhibition” value turn out when COc1ccc2nccc([C@@H](O)CN3CCC(NC(=O)c4cc5ccccc5[nH]4)CC3)c2c1 [TCMDC-140780] was run?
Answer: -18.21%

Question: Cc1cc(N2CCN(CC3CCN(C)CC3)CC2)nc(Nc2ccc(Cl)cc2)n1 [TCMDC-137012] was tested. Which “% Inhibition” value did it give?
Answer: 55.47%

Question: Which “% Inhibition” value does the source give for O=C(/C=C/c1ccc(Cl)c(Cl)c1)NCCCCCN1CCCN(C(=O)Nc2ccc(F)c(F)c2)CC1 [TCMDC-135750] here?
Answer: -25.07%

Question: For COc1ccc(CCNCCCCCCNCCc2ccc(Cl)c(Cl)c2)cc1OC [TCMDC-131275], which “% Inhibition” value is on record?
Answer: 106.4%

Question: Which “% Inhibition” value does the source give for Nc1ncc(Cc2ccc3c(ccc4ccccc43)c2)c(N)n1 [TCMDC-137874] here?
Answer: 19.52%

Question: With Cc1[nH]c2c(c(=O)c1Cl)-c1ccc(Oc3cccc(C(F)(F)F)c3)cc1C2=O [TCMDC-136022] as the molecule, how does the “% Inhibition” value read?
Answer: 56.81%

Question: For CN1CCC(C(=O)N(Cc2ccc(-c3ccc(CNCCc4ccc(S(C)(=O)=O)cc4)cn3)cc2)C2Cc3ccccc3C2)CC1 [TCMDC-141508], which “% Inhibition” value is on record?
Answer: 99.19%

Question: How did the “% Inhibition” value turn out when Fc1cc(Cl)ccc1Nc1ccnc2cc(-c3ccc(CNCCN4CCOCC4)o3)ccc12 [TCMDC-138397] was run?
Answer: -18.32%

Question: Which “% Inhibition” value does the source give for O=C(Nc1ccc(OC2CCN(Cc3ccsc3)C2)c(Cl)c1)c1ccco1 (centres unmarked) [TCMDC-133950] here?
Answer: 41.88%

Question: How did the “% Inhibition” value turn out when Cc1cccc(CN2CCCN(Cc3cccc(C(=O)Nc4ccc(C(C)(C)C)cc4)c3)CC2)c1 [TCMDC-135984] was run?
Answer: -91.41%

Question: CS(=O)(=O)c1cccc2sc(N3CCN(C(=O)c4ccc([N+](=O)[O-])o4)CC3)nc12 [TCMDC-124930] was tested. Which “% Inhibition” value did it give?
Answer: 105%

Question: For COc1c(C2CCN(CCN3CCC(CNC(=O)c4ccc(-c5ccc(C#N)cc5)cc4)CC3)CC2)ccc2c1CCCC2 [TCMDC-138859], which “% Inhibition” value is on record?
Answer: 105.9%

Question: With CC[C@H]1CN2CC[C@H]1C[C@H]2[C@@H](O)c1cc(OCCCN(C)C)nc2ccc(OC)cc12 [TCMDC-131424] as the molecule, how does the “% Inhibition” value read?
Answer: 22.54%

Question: With Cc1cccc(CNc2nc(C)cc(N[C@@H](Cc3ccccc3)C(=O)NCCc3ccccc3)n2)c1 [TCMDC-134889] as the molecule, how does the “% Inhibition” value read?
Answer: -24.79%

Question: How did the “% Inhibition” value turn out when CCNc1cc(CC)nc(Nc2ccc(C)cc2)n1 [TCMDC-133992] was run?
Answer: -2.88%

Question: How did the “% Inhibition” value turn out when N[C@@H](CCNCc1ccc(-c2cccnc2)cc1)Cc1ccc(F)c(F)c1 [TCMDC-132122] was run?
Answer: 33.59%

Question: How did the “% Inhibition” value turn out when CCOC(=O)NC1=NC(C)(C)N(OCc2cccc3c2ccc2ccccc23)C(NC(=O)OCC)=N1 [TCMDC-131339] was run?
Answer: 9.295%

Question: How did the “% Inhibition” value turn out when CC(C)CN1CCCN(Cc2cccc(NC(=O)c3ccc(-c4ccccc4)cc3)c2)CC1 [TCMDC-141841] was run?
Answer: -91.11%

Question: Which “% Inhibition” value does the source give for CNC(=O)c1ccccc1Nc1nc(Nc2ccc(N3CCN(C)CC3)nc2)ncc1C [TCMDC-134123] here?
Answer: 57.48%

Question: With Cc1ccc(Nc2ccnc3ccc(C(F)(F)F)cc23)cc1O [TCMDC-138307] as the molecule, how does the “% Inhibition” value read?
Answer: -31.91%

Question: For Cc1ccc(-c2nc(Nc3ccncc3)c3ccccc3n2)s1 [TCMDC-134482], which “% Inhibition” value is on record?
Answer: 16.52%
